According to publication PMC4336329 (PLoS ONE, 2015):
Out of some 310,000 compounds screened, about 14,000 (4.5%) showed an effect of 50% or more. The effect is printed as a negative number. The entries come from a sample that favours strong results as a whole.

biological target: human ether-à-go-go-related gene (hERG) potassium channel (human, UniProt Q12809); assay: primary screen, population patch clamp on CHO cells stably expressing hERG; higher = less effect of the substance
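Further: peak tail current of the secondary pulse compared with the same well before compound.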

Sequence of human ether-à-go-go-related gene (hERG) potassium channel (Q12809 whole entry, looked up): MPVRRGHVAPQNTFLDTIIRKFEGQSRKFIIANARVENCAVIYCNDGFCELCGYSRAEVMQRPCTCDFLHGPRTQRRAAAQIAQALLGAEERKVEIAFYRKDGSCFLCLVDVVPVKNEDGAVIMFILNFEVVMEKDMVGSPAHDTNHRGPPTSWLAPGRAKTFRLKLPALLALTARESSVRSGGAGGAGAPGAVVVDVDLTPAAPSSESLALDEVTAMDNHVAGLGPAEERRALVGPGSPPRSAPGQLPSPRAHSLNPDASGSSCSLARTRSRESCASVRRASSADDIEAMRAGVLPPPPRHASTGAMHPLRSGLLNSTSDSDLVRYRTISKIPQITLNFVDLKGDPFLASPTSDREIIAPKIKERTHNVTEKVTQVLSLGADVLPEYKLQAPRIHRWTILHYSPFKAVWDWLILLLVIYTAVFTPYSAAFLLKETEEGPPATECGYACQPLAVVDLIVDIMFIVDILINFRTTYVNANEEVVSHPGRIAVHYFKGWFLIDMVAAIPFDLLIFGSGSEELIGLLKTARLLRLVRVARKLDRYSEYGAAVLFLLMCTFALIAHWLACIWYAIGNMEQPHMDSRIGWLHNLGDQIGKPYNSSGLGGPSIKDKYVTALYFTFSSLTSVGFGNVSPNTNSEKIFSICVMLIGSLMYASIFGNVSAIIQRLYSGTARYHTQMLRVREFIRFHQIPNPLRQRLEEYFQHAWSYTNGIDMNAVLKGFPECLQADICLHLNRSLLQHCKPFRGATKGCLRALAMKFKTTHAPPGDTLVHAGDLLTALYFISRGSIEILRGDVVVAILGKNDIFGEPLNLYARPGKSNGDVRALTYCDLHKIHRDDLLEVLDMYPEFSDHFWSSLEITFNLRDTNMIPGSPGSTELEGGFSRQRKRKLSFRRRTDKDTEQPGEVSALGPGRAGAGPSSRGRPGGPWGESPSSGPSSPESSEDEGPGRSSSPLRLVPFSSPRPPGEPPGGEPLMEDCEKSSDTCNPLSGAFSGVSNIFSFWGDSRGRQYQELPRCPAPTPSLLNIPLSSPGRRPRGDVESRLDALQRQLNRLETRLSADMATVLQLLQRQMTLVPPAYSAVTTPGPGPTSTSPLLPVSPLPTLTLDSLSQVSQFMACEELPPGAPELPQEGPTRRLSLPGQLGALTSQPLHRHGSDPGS

SMILES | hERG current change (%, negative = inhibition) at 10uM [%]
CCOCCCNc1c(CC)c(C)c(C#N)c2nc3ccccc3n12 | -42.3
O=C(Nc1ccnn1C1CCN(Cc2ccccc2)CC1)C1CCOC1 (stereo not shown) | 18.8
Cc1nnc(-c2cccc(C(F)(F)F)c2)nc1N1CCOCC1 | -74.1
CCc1c(C)nc2ncnn2c1N1CCN(S(=O)(=O)c2ccc(OC)cc2)CC1 | -36
CC1N=C2c3ccccc3N=C(SCc3cc(=O)n4cc(Cl)ccc4n3)N2C1=O (stereo not shown) | -63.6
Cc1ccc(NC(=O)Nc2sc(=S)n(C)c2C)cc1 | 15.4
Cc1cc2c(cc1C)C(c1cc(Br)ccc1F)CC(=O)N2 (stereo not shown) | 8.78
CCOC(=O)c1ccc(Nc2cc(C)nc(C)c2C(=O)OCC)cc1.Cl | -62.6
CC(OC(=O)Cn1cnc2c1c(=O)n(C)c(=O)n2C)C(=O)NC1CCCCC1C (stereo not shown) | 15.4
CN1CCN(S(=O)(=O)c2cccc(C(=O)N(Cc3ccccc3)c3ccccc3)c2)CC1 | -19.9
O=C(O)c1ccc(-n2ccnc2)c([N+](=O)[O-])c1 | 32.1
O=C(NCCc1ccccc1)C1CCN(S(=O)(=O)N2CCC3(CC2)OCCO3)CC1 | -0.566
COc1ccc(C2SCCN2S(=O)(=O)c2ccccc2)cc1 (stereo not shown) | -4.42
COc1ccc(-n2c(SCC(=O)O)nc3sc4c(c3c2=O)CCC4)cc1 | 18.9
O=C(c1cc(-c2ccc(O)cc2)on1)N1CCCc2ccccc21 | -29.5
CCCNc1c(NS(=O)(=O)c2ccc(Br)cc2)c(=O)oc2ccccc12 | -34.7
CCc1nnc(NC(=O)CSc2nnc(COc3ccccc3C)o2)s1 | 15.2
CCOC(=O)N1CCN(C(=O)C2CCCN(Cc3nc(-c4ccc(Cl)cc4)oc3C)C2)CC1 (stereo not shown) | -70.9
O=C(CSc1ccc(-c2cccs2)nn1)NCc1ccccc1Cl | -28.7
NS(=O)(=O)c1ccc(NC(=O)CSc2nnc(C3CC3)n2C2CC2)cc1 | 22
CC(C)c1ccc(S(=O)(=O)N2CCC(C(=O)N3CCC3)CC2)cc1 | -9.72
CCN(CC)S(=O)(=O)c1ccc2c3c(cccc13)C(=O)S2 | -18.4

SMILES | hERG current change (%, negative = inhibition) at 10uM [%]
O=C(Nc1ccc(Cl)c([N+](=O)[O-])c1)c1ccc(NCCCN2CCOCC2)c([N+](=O)[O-])c1 | -10.2
Cc1cccc(C(=O)NCC(=O)NC2CCN(Cc3ccccc3)CC2)c1 | -7.99
CN(CC(=O)NCc1ccc(F)cc1)S(=O)(=O)c1cccc2nsnc12 | -21.1
Cc1ccc2[nH]c(=O)c(CN(C(=O)c3cccc([N+](=O)[O-])c3)C(C)C)cc2c1 | -50.5
COc1cccc(-c2nn(-c3ccc(C)cc3)cc2C(=O)N2CCN(C3CCS(=O)(=O)C3)CC2)c1 (stereo not shown) | -57
CCN1CCN(c2nc3ccccc3nc2C(C#N)C(=O)OCc2ccccc2)CC1 (stereo not shown) | -73.7
CCOC(=O)c1cc2sccc2n1CCCN1C(=O)c2ccccc2C1=O | 6.01
O=C(CC1C(=O)NCCN1Cc1ccc(-c2ccccc2)cc1)NCCOc1cccnc1 (stereo not shown) | -25.9
CC(NC(=O)CSc1nc2c(cc1C#N)CN(C)CC2)c1ccccc1 (stereo not shown) | -20.3
Cn1ccnc1SCCNC(=O)CCc1nnc(CCc2ccccc2)o1 | -10.2
O=C(C1CCN(Cc2ccc(OCc3ccccc3)cc2)CC1)N1CCCC1 | -47.1
COc1ccc(/C=N/Nc2nc3ccccc3o2)cc1OC | 13.3
COc1ccccc1/C=N/NC(=O)c1ccc(CN2C(=O)c3cccc4cccc2c34)cc1 | 2.35
CN1CCCC(OC(=O)c2ccc(S(=O)(=O)N(C)C)cc2)C1.Cl (stereo not shown) | 8.58
C/C(=N/NC(=O)c1ccco1)c1cccc(NC(=O)c2ccc(C)s2)c1 | 1.1
COc1ccc(CN2CCCC(C(=O)N3CCCC3)C2)c(OC)c1.O=C(O)C(=O)O (stereo not shown) | -9.41
COc1ccc(S(=O)(=O)Cc2ccc(C(=O)NC3CCCCC3)o2)cc1 | -2.17
CCOc1ccc(NCc2cccn2-c2nnc(N3CCC(C(=O)NCCCN4CCCCC4C)CC3)s2)cc1 (stereo not shown) | -53.8
CCOc1ccc(N2CC(C(=O)NCc3ccc(F)cc3)CC2=O)cc1 (stereo not shown) | -27.3
O=C(CN1CCN(S(=O)(=O)c2ccc(Br)cc2)CC1)N/N=C/c1ccc(Br)s1 | -17.6
COc1ccc(C(C)=O)cc1COC(=O)CNC(=O)c1cc(C)cc(C)c1 | -11.7
